Compound activity (PubChem BioAssay)
A selection: hits, their analogues and other compounds. The true share with any hit is near 1.6%.
KCNQ2 pot – potentiators of rat KCNQ2 potassium channel | AID 2239 | CHO-K1 KCNQ2, FluxOR thallium flux fluorescence; active compounds read high | O88943 | 310,000 tested, 0.54% active | B-score at 10 µM;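 active = fluorescence ratio B-score at least 3 SD of library B-scores, with initial fluorescence B-score within 3 of them, cut at about 5.3 in these data; same plate scores as AID 2156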;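 note: B-score of peak minus minimum over baseline fluorescence ratio after K+ and Tl+ stimulus; positive B-score means potentiation of KCNQ2 with more thallium influx and brighter signal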
Target sequence (O88943 whole entry, looked up): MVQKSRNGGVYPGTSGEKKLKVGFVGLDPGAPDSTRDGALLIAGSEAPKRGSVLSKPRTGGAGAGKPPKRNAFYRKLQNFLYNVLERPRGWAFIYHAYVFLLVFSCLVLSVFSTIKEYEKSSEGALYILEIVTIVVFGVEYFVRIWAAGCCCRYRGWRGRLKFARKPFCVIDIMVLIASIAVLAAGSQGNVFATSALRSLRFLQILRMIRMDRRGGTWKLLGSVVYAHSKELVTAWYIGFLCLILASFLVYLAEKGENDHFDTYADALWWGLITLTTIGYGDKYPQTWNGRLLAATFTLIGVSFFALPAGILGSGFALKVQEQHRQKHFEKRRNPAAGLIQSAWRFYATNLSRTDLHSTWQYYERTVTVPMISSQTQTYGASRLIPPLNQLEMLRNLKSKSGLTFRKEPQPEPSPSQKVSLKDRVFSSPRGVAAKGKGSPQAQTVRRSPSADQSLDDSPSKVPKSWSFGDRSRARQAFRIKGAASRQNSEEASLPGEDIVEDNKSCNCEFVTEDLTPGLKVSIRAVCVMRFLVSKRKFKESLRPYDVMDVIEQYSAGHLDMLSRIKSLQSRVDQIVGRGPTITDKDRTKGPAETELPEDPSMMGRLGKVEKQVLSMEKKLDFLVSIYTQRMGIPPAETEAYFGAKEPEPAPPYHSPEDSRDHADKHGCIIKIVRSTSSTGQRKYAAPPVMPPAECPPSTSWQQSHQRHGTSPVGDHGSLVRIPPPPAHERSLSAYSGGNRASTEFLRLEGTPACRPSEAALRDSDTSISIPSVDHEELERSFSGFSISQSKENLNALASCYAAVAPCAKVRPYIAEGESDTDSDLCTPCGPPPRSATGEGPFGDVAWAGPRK
KCNQ2 inh – KCNQ2 (rat) channel inhibition. O88943. CHO-K1 KCNQ2, FluxOR thallium flux, 20 min; active compounds read low. B-score at 10 µM. 310,000 tested, 1.1% active. AID 2156;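 active = fluorescence ratio B-score at most minus 3 library SDs, with starting brightness B-score within 2 library SDs, cut at about -5.5 in these data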
The depositor's hits bear a star; i = inactive; . = not tested or not shown.

SMILES | KCNQ2 pot | KCNQ2 inh
CC1=NN(C(=O)c2cccnc2)C(O)(C(F)(F)F)C1 (stereo not drawn) | 11* | i
CC(C)(C)c1cc(CP(=O)(c2ccccc2)c2ccccc2)cc(C(C)(C)C)c1O | -5.7 | -5.7*
COc1ccccc1OCCNC(=O)c1ccc2c(c1)OCCO2 | 6.7* | i
Cc1cc(OCc2cc(C(=O)NCCN3CCCCC3CO)no2)cc(C)c1Cl (stereo not drawn) | -7.9 | -7.9*
CC(C)N1CCC(N2CCN(CC#Cc3ccccc3)CC2CCO)CC1 (stereo not drawn) | . | i
O=c1c2c(-c3cccs3)csc2ncn1/N=C/c1ccccn1 | . | i
Cc1ccc(-c2nc3ccccc3c(=O)n2O)cc1 | 3.6 | i
CCN(CC)CCn1c(NCc2nc3ccccc3n2Cc2ccccc2)nc2ccccc21 | -6.2 | -6.2*
CCc1ccc(S(=O)(=O)NCCc2csc(-c3ccccc3)n2)s1 | . | i
O=C(CN1CCN(Cc2ccccc2F)CC1)Nc1ccccc1Cl | . | i
COc1ccc(NC2CCCN(C(=O)COc3ccc(Cl)cc3C)C2)cc1OC (stereo not drawn) | -6.1 | -6.1*
Cc1cccc(C(=O)NCCC(=O)Nc2ccc(F)c([N+](=O)[O-])c2)c1 | 0.01 | i
COc1cc(NC(=O)CN2CCN(c3ccccn3)CC2)cc(OC)c1OC | . | i
C=CCn1c(NCc2ccccc2OC)nc2ccccc21 | . | i
COc1ccc2nc3oc(C(=O)N4CCN(c5cccc(Cl)c5)CC4)cc3cc2c1 | -5.8 | -5.8*
CC(Oc1ccccc1)C(=O)Nc1cccc(-c2nc3ccccc3[nH]2)c1 (stereo not drawn) | -5.6 | -5.6*
Cc1cccc(C(=O)Nc2ccc(C(=O)/C=C/c3ccncc3)cc2)c1 | -6 | -6*
Fc1ccc(-n2ncc3c(SCc4cccnc4)ncnc32)cc1 | . | i
O=c1c2cc(-c3ccccc3)sc2ncn1/N=C/c1ccco1 | -5.9 | -5.9*
COc1ccc([N+](=O)[O-])cc1NC(=O)CSCc1ccccc1C | 1.5 | i
Clc1ccc(CSc2ccc(-c3ccccn3)nn2)cc1 | . | i
O=C(C/C=N/OCc1c(Cl)cccc1Cl)c1ccc(Cl)cc1 | -7.4 | -7.4*
COc1ccc(C(=O)CCC(=O)NC2=NCCS2)cc1 | 0.43 | i
Cc1ccccc1-n1nc2c(c1NC(=O)c1ccc(Br)o1)CSC2 | -5.9 | -5.9*
COc1cc(NC(=O)C(c2ccccc2)c2ccccc2)c(C(=O)O)cc1OC | 0.39 | i
SMILES | KCNQ2 pot | KCNQ2 inh
Cc1cc(C)c(S(=O)(=O)N(C)CC(=O)N2CCCCC2)c(C)c1 | . | i
CCN1C(=O)[C@@H]2[C@H](C1=O)[C@@H]1CC(C(=O)OC)=C[C@@H](C(=O)OC)C3C1=C(C(=O)C3(CC)CC)[C@@H]2C (stereo partly drawn) | 0.94 | i
Cc1ccc(N(C(=O)c2ccccc2Cl)C2=NC(C)CS2)c(C)c1 (stereo not drawn) | -6 | -6*
CC(CCc1ccccc1)NC(=O)C(Cc1ccccc1)NS(=O)(=O)c1cccs1 (stereo not drawn) | -5.7 | -5.7*
CN(Cc1ccccc1)Cc1c(F)cccc1F | 6.6* | i
CCCc1nc(SCC(=O)N2CCCCCC2)c2c(=O)n(C)c(=O)n(C)c2n1 | 19* | i
C=CCn1c(SCC(C)=O)nc2scc(-c3ccco3)c2c1=O | . | i
CN(CC(=O)N1CCN(Cc2ccccc2)CC1)S(=O)(=O)c1cccc2nsnc12 | . | i
O=C(N/N=C/c1cccnc1)c1cc(O)c(O)c(O)c1 | . | i
C=CCOc1c(Br)cc(CNc2ccc3[nH]c(=O)[nH]c3c2)cc1OCC | 0.68 | i
c1coc(Cn2c(SCc3nc4ccccc4[nH]3)nnc2-c2cccs2)c1 | . | i
Cc1ccc(-n2c(C)cc(C(=S)N3CCOCC3)c2C)cc1C | -7.4 | -7.4*
Cc1ccccc1-n1ncc(C(C)NC(=O)c2ccco2)c1C (stereo not drawn) | . | i
C[C@H](NC(=O)[C@@H]1Cc2ccccc2CN1)C(=O)NC1CCCC1 | . | i
COc1ccc(N2CCN(C(=O)CSc3nnc(NC(=O)C4CCC4)s3)CC2)cc1 | . | i
Cc1sc2ncnc(N3CCC(C(=O)Nc4ccccc4C(C)(C)C)CC3)c2c1C | . | i
Cc1cccc(OCc2n(CC(=O)OC3CC(C)CCC3C(C)C)c3ccccc3[n+]2C)c1 (stereo not drawn) | -6.3 | -6.3*
COc1cccc(CN(C)C(=O)c2cc(COc3c(F)cccc3F)on2)c1 | . | i
S=C(Nc1ccccc1Cl)N1CCCCCC1 | 0.14 | i
CCOC(=O)C1=C(N)Oc2ccc3ccccc3c2C1c1ccc(O)c(OC)c1 (stereo not drawn) | . | i
COc1ccc(CCN2CC(C(=O)Nc3ccc(S(C)(=O)=O)cc3)CC2=O)cc1OC (stereo not drawn) | 1.2 | i
Cc1ccc2[nH]c3c(N4CCN(Cc5ccccc5)CC4)ncnc3c2c1 | . | i
Cc1cccc(C(=O)O/N=C2/CC3CCC2(C)C3(C)C)c1 (stereo not drawn) | -5.7 | -5.7*
COc1ccc([C@H]2C=C3CN(C(=O)OC(C)(C)C)S(=O)(=O)[C@H]3C[C@H]2OC(=O)c2cccs2)cc1 | . | i
CC1=CC(C)(C)n2c(O)c(N=N)c3c(C)c(C)cc1c32 | -6.6 | -6.6*
SMILES | KCNQ2 pot | KCNQ2 inh
CCN1C(=O)/C(=C\c2ccco2)C(C(=O)OC)=C1C | 0.9 | i
O=C(O)c1cccc(N2C(=O)c3cccc(Oc4ccc(Cl)cc4)c3C2=O)c1 | . | i
Cc1noc(C)c1COc1ccc(C(=O)OCc2nnc(-c3ccc(Cl)cc3)o2)cc1 | -7.6 | -7.6*
O=C(CSc1nnc(-c2ccco2)o1)c1ccc[nH]1 | 1 | i
O=C1CCCN1CCCNS(=O)(=O)c1ccc(F)cc1F | 0.97 | i
CCOC(=O)CC1C(=O)NCCN1C(=O)c1ccc(Cl)c(Cl)c1 (stereo not drawn) | . | i
Cc1ccc(OCc2nc(-c3cccs3)no2)c([N+](=O)[O-])c1 | . | i
Cc1ccc(C(=O)COC(=O)CN2C(=O)C3C4CC(C(Br)C4Br)C3C2=O)cc1 (stereo not drawn) | . | i
CCC(=O)N1CCN(c2ccccc2NC(=O)c2cccc(C)c2)CC1 | . | i
O=c1c(C(c2ccccc2)c2c(O)sc3ccccc3c2=O)c(O)sc2ccccc12 | 4 | i
COc1ccc(-c2nc(CS(=O)(=O)CC(=O)NCc3ccccc3Br)c(C)o2)cc1 | -7.8 | -7.8*
CCCC[C@@H]1C[C@H]1[C@@H](NC(=O)c1cccs1)c1ccc(Cl)cc1 | -8 | -8*
CCOC(=O)CC(NC(=O)c1cc2cccc(OC)c2oc1=O)c1ccc(OC)cc1 (stereo not drawn) | . | i
Cc1ccc(/C=N/n2c(-c3cccs3)n[nH]c2=S)cc1 | 1.8 | i
Cc1sc2nc(C(C)C)nc(SCC(=O)N3c4ccccc4CC3C)c2c1C (stereo not drawn) | 2.4 | i
O=S(=O)(NCc1ccccc1)c1ccc(Br)s1 | . | i
CC(C)[C@@H]1CC[C@@H](C)c2c(-c3ccccc3)n[nH]c21 | -7.2 | -7.2*
CCOC(=O)c1c(N2C(=O)C3C4C=CC(C4)C3C2=O)sc2c1CCC(C)C2 (stereo not drawn) | 6.7* | i
O=Cc1coc2ccc3ccccc3c2c1=O | -8.1 | -8.1*
c1ccc(CCNc2ncnc3ccccc23)cc1 | . | i
COc1ccc(C(=O)CCN2CCN(c3ccc(OC)cc3)CC2)cc1 | . | i
Cc1ccc(C(C(=O)NC(C)(C)C)N(Cc2ccccc2)C(=O)c2snc(C(N)=O)c2N)o1 (stereo not drawn) | 0.03 | i
Cc1cc(C)c(NC(=O)CN(c2ccccc2)S(=O)(=O)N(C)C)c(C)c1 | -5.6 | -5.6*
